Measured values published in PubChem BioAssay.
“And” between values parts separate entries of the source, which are not always exact repeats. Equal entries are not always repeated. Records with an inconclusive call do not appear. The source made the active and inactive calls. Unless noted, cut-off not given; nearly all actives show AC50 up to about 26 µM.

Key:
[1] = viability loss in pontine glioma line – cell-based, SU-DIPG-XXV, MIPE5.0, CellTiter-Glo, qHTS, dose response (AID 1347065); conditions: CellTiter-Glo ATP luminescence;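 further: cells exposed to compound for 48 hours before ATP readout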
[2] = SU-DIPG-VI glioma cell viability, MIPE4.0 library, CellTiter-Glo luminescence, qHTS (AID 1347066; cut-off not given, nearly all actives have AC50 up to about 30 µM;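 further: cells exposed to compound for 48 hours before readout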); conditions: CellTiter-Glo ATP luminescence
[3] = JHH-DIPG-1 glioma cell viability, MIPE5.0 library, CellTiter-Glo luminescence, qHTS (AID 1347067); conditions: JHH-DIPG-1 glioma viability, CellTiter-Glo ATP luminescence;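 further: cells exposed to compound for 48 hours before readout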
[4] = SU-DIPG-XXV glioma cell viability, MIPE5.0 library, qHTS (AID 1347068; cut-off not given, nearly all actives have IC50 up to about 30 µM;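 on IC50: cells exposed to compound for 48 hours before viability readout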)
[5] = sensitizers of A549 cells to miR-34 induction, primary screen, imaging, A549 dox-inducible miR-34, nuclei and caspase counts (AID 1347080;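 active means compounds whose cell count with miR-34 switched on is under 0.7 times the count with it off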); conditions: A549 miR-34 inducible, Hoechst nuclei count, 48 h
[6] = inhibitors of Cryptococcus chitosan production, flow cytometry, Cibacron Brilliant Red staining (AID 1347148; call rule not given here;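 further: compound exposure lasted three days at 37 degrees C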); conditions: Cryptococcus neoformans chitosan, stronger effect = lower value; at 10 µM unless noted
[7] = survival rescue of mitochondrial mutant cells in low glucose, primary screen, MELAS cybrids, Rieske KO mouse fibroblasts, CellTiter-Glo (AID 1508586;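 active means mean z-score across replicates of 1.96 or higher in either the MELAS or the Rieske mutant cell line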;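 further: z relative to plate mean and SD of compound and empty wells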)
[8] = biological target: NAD(+) hydrolase SARM1 (Homo sapiens) (UniProt Q6SZW1); experiment: SARM1 TIR NADase inhibitors, cell lysate, NAD-Glo luminescence (AID 1508614;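 active means compound whose remaining NAD level is above about 45 nM, limit read from the data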); conditions: SAM-TIR HEK293T lysate NADase, at 1 µM, stronger effect = higher value
[9] = viability rescue of complex I mutant cybrids, primary screen, cell-based, galactose medium, ATP luminescence (AID 1645843;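 active means z-score of at least 1.8 in each of two replicates, scored against plate mean and spread of sample wells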;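 further: positive z means more ATP and so rescue of galactose-driven cybrid death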); conditions: complex I mutant cybrid cells, 72 h, stronger effect = higher value
[10] = biological target: Mitogen-activated protein kinase 7 (Homo sapiens) (UniProt Q13164); experiment: ERK5 transactivation activators in reporter cells, primary screen, cell-based, HTS (AID 1508626;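 active means luciferase signal above three times the same-plate solvent-only control wells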;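 further: luciferase driven by Gal4-ERK5 fusion binding five Gal4 sites before minimal TATA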); conditions: HeLa Gal4-ERK5 transactivation, 18 h, at 5 µM, stronger effect = higher value
[11] = phospholipid biosynthesis inhibitors in animal cells, primary screen, cell-based, LOPAC library, screen 4 (AID 1347384; call rule not given here); conditions: phospholipid biosynthesis inhibition screen, at 10 µM
[12] = stronger effect = lower value, cell number ratio, induced over uninduced
[13] = measured here: relative caspase fold change +Dox/-Dox
[14] = measured here: total cells with miR-34 induction, stronger effect = lower value
[15] = measured here: total cells without miR-34 induction
[16] = MELAS cybrid survival, CellTiter-Glo 48 h, stronger effect = higher value
[17] = Rieske KO mouse fibroblast survival, CellTiter-Glo 72 h

Sequence of NAD(+) hydrolase SARM1 (Homo sapiens) (Q6SZW1 whole entry, looked up): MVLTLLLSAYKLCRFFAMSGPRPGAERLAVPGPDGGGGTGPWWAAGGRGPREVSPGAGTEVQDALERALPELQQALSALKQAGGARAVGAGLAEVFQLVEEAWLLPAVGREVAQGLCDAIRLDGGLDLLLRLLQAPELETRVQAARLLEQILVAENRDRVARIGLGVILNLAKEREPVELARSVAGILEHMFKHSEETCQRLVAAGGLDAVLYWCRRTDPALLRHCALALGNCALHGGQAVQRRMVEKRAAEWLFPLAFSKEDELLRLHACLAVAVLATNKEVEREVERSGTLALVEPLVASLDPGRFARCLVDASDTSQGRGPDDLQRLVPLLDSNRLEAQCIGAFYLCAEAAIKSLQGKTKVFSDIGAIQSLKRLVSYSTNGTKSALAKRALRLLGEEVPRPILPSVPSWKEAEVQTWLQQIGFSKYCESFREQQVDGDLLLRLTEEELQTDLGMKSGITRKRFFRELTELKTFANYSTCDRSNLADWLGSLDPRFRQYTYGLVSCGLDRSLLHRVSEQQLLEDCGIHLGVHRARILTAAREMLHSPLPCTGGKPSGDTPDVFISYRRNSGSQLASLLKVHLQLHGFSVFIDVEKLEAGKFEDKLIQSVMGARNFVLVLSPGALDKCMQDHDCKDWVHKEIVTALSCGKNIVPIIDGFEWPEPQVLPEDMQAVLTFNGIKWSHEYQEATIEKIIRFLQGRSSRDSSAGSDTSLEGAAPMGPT
Sequence of Mitogen-activated protein kinase 7 (Homo sapiens) (Q13164 whole entry, looked up, the tested form may be a part): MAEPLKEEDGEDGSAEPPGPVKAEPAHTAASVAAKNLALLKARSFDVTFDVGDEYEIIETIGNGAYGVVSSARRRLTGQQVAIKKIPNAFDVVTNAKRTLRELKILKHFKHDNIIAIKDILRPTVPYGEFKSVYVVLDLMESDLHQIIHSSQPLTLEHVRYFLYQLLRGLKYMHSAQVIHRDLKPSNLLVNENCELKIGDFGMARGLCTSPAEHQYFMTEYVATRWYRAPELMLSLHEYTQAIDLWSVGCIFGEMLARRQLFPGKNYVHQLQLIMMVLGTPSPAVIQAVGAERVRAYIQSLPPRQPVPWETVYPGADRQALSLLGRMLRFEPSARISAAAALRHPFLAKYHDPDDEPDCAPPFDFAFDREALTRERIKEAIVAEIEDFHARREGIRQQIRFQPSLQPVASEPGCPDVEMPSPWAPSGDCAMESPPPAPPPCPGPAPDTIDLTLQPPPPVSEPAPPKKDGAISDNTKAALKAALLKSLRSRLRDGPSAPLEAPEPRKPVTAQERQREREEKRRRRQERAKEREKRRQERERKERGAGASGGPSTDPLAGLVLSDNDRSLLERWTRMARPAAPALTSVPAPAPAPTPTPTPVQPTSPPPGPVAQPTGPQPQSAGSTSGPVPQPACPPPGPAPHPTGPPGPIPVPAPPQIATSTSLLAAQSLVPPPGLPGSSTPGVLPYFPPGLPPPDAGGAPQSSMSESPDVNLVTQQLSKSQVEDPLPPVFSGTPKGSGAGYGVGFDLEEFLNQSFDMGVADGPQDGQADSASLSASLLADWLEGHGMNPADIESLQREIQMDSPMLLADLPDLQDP

| Compound | outcome [1] | outcome [2] | outcome [3] | outcome [4] | fold change [5, 12] | fold change [5, 13] | cell count [5, 14] | cell count [5, 15] | fold fluorescence [6] | z-score [7, 16] | z-score [7, 17] | remaining NAD [8] | z-score [9] | AC50 [1] | AC50 [2] | AC50 [3] | IC50 [4] | luciferase signal [10] | outcome [11] |
| --- | --- | --- | --- | --- | --- | --- | --- | --- | --- | --- | --- | --- | --- | --- | --- | --- | --- | --- | --- |
| CC1=NN(c2ccccc2)C(=O)C1 | inactive | inactive | inactive | inactive | 0.988 (inactive) and 0.936 (inactive) and 0.929 (inactive) | 0.941 and 1.18 and 0.593 | 5320 and 7500 and 8540 | 5390 and 8010 and 9190 | 4.15 [at 287 µM] (inactive) | -0.423 (inactive) | 0.67 | 10 nM (inactive) | 1.25 (inactive) |  |  |  |  |  |  |
| CN(C)c1ccc2nc3ccc(=[N+](C)C)cc-3sc2c1 |  |  |  |  | 0.946 (inactive) | 1.47 | 3100 | 3280 |  |  |  | 10 nM (inactive) |  | 5.9 µM (active) | 2.35 µM (active) | 10.5 µM (active) | 9.34 µM (active) | 80 AU (inactive) |  |
| CC(=O)O[C@H]1C[C@@H]2CC[C@@H]3[C@H](CC[C@@]4(C)[C@H]3C[C@H]([N+]3(C)CCCCC3)[C@@H]4OC(C)=O)[C@@]2(C)C[C@@H]1N1CCCCC1 | inactive | inactive | inactive | inactive | 0.831 (inactive) | 1.81 | 8710 | 10500 |  | 0.144 (inactive) and 0.341 (inactive) | -0.264 and -0.536 | 10 nM (inactive) | 0.335 (inactive) |  |  |  |  | 52 AU (inactive) |  |
| CCCN[C@H]1CCc2nc(N)sc2C1 | inactive | inactive | inactive | inactive | 0.926 (inactive) and 0.917 (inactive) | 0.996 and 1.3 | 7940 and 9730 | 8570 and 10600 |  | 0.752 (inactive) and 0.407 (inactive) | 0.13 and -0.361 |  | 0.97 (inactive) |  |  |  |  |  | inactive |
| C#C[C@]1(O)CC[C@H]2[C@@H]3CCc4cc(OC)ccc4[C@H]3CC[C@@]21C | inactive | inactive | inactive | inactive | 0.882 (inactive) | 0.717 | 9180 | 10400 |  | 1.7 (inactive) | 0.807 | 10 nM (inactive) |  |  |  |  |  | 80 AU (inactive) |  |
